Assay results from PubChem BioAssay (Tox21).
Where “and” joins values, the source holds several entries; their conditions need not be identical. Equal entries are not always repeated. Results filed as inconclusive are left out. Some structures have more than one record in an assay (separate samples or runs), and their calls can disagree. Calls of active or inactive are those of the source. Unless noted, calls follow the shape of the dose curve; as a rule, active = well fitted curve in the direction sought with a large enough effect in the repeat runs; inconclusive = weak or mixed curves; inactive = no such curve, though single readings can be large; an effect the other way counts as inactive or inconclusive.

Columns and labels:
[1] = qHTS assay to identify aromatase inhibitors - cell viability counter screen (AID 743084);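 also: cells stimulated with testosterone during compound exposure; nearly all actives have a fitted effect of over 55% in size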; also: potency is read from the fitted curve at half-maximal effect
[2] = molecular target: Aryl hydrocarbon receptor (Homo sapiens) (UniProt P35869); test: qHTS assay to identify small molecule that activate the aryl hydrocarbon receptor (AhR) signaling pathway (AID 743085); also: nearly all actives have a fitted effect of over 15% in size; also: potency is read from the fitted curve at half-maximal effect;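 as to activation: HG2L7.5c1 human HepG2 liver cells with stably integrated DRE-driven firefly reporter; series mostly up to about 70 µM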
Aryl hydrocarbon receptor (Homo sapiens), sequence (P35869 whole entry, looked up): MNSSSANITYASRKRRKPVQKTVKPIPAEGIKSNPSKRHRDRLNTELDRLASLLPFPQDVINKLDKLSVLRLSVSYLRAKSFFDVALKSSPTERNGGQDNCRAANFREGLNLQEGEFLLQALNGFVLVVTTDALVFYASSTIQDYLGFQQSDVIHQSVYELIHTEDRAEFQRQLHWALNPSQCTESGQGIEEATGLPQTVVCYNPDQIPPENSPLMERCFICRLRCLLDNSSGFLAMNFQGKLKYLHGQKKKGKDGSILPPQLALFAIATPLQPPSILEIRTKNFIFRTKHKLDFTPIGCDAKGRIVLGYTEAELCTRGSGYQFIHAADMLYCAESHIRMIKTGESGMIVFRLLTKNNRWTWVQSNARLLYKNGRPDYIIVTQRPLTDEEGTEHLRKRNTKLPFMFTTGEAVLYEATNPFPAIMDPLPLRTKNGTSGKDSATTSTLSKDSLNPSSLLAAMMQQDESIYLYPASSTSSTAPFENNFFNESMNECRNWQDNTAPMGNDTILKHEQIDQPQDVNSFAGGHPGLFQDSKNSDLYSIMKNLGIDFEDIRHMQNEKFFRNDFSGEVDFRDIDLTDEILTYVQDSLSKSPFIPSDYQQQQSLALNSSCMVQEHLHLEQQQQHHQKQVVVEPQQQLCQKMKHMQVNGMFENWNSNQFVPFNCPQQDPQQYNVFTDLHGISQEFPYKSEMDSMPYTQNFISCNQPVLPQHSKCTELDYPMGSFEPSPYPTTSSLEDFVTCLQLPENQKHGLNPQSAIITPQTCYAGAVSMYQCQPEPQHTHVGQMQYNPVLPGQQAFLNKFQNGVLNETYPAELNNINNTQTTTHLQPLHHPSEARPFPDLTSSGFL
Summary of the method: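 A multiplexed format paired cell viability (CellTiter-Fluor fluorescence) with AhR-dependent luciferase output (ONE-Glo luminescence) in the same wells of HepG2 DRE-luc cells after 24 h compound exposure at 37C.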

[3] = qHTS assay to identify small molecule that activate the aryl hydrocarbon receptor (AhR) signaling pathway - cell viability counter screen (AID 743086);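 also: HepG2 liver cells carrying the AhR DRE luciferase reporter; series mostly up to about 70 µM; nearly all actives have a fitted effect of over 45% in size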
Summary of the method: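 Cytotoxicity counter screen: CellTiter-Fluor signal (30 min, 37 C) in 4000 HepG2 cells/well carrying the DRE-luciferase reporter, following 24 h compound exposure at 37 C.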

[4] = molecular target: Peroxisome proliferator-activated receptor gamma (Homo sapiens) (UniProt P37231); test: qHTS assay to identify small molecule antagonists of the peroxisome proliferator-activated receptor gamma (PPARg) signaling pathway (AID 743191; calls by dose curve; also: nearly all actives have a fitted effect of over 30% in size; also: potency is read from the fitted curve at half-maximal effect)
Peroxisome proliferator-activated receptor gamma (Homo sapiens), sequence (P37231 whole entry, looked up): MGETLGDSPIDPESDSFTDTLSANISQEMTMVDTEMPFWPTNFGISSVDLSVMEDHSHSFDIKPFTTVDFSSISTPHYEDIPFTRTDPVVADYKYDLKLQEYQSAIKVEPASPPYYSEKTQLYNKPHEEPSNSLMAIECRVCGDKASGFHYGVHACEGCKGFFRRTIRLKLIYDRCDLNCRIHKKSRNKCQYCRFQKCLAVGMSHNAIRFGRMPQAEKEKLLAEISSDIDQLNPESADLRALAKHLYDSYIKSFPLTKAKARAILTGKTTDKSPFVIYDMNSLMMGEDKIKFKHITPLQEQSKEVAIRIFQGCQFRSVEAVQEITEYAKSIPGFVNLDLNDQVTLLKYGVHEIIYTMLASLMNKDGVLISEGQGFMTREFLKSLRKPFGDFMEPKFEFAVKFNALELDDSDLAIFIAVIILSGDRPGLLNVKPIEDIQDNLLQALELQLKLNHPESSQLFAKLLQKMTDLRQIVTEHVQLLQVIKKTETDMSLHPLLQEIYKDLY
Summary of the method: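 Beta-lactamase reporter under UAS control in HEK293H PPARg-bla cells; compound treatment 17 h at 37C. Read-out: fluorescence intensity after 1 h room-temperature incubation with LiveBLAzer B/G FRET substrate.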

[5] = qHTS assay to identify small molecule antagonists of the peroxisome proliferator-activated receptor gamma (PPARg) signaling pathway - cell viability counter screen (AID 743194); conditions: Potency: co-treated with 50 nM rosiglitazone unless noted; also: nearly all actives have a fitted effect of over 55% in size; also: potency is read from the fitted curve at half-maximal effect
Summary of the method: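 Viability was measured as CellTiter-Glo luminescence in GeneBLAzer PPARg UAS-bla HEK293H cells. These cells had been exposed 17 h at 37 C to compounds together with rosiglitazone at 50 nM final, with the beta-lactamase readout taken in the same wells.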

[6] = qHTS assay for small molecule agonists of the antioxidant response element (ARE) signaling pathway - cell viability counter screen (AID 743203; calls by dose curve; also: nearly all actives have a fitted effect of over 55% in size)
Summary of the method: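 Luminescence read-out (CellTiter-Glo, 30 min at room temperature) measured cell viability in the same wells as the ARE beta-lactamase reporter. HepG2 ARE-bla cells were treated with compounds for 16 hrs at 37C/5% CO2.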

[7] = qHTS assay for small molecule activators of the heat shock response signaling pathway - cell viability counter screen (AID 743209); also: nearly all actives have a fitted effect of over 50% in size
Summary of the method: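 HSE-bla HeLa; 1500 cells/well; overnight 37 C, 5% CO2; compound 5 h 37 C; LiveBLAzer B/G substrate 2.5 h RT; CellTiter-Glo 30 min RT; luminescence.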

[8] = qHTS assay for small molecule agonists of the antioxidant response element (ARE) signaling pathway (AID 743202; active = well fitted activation curve with a large enough effect in the signal ratio in the repeat runs, not every such curve was filed as active; the % refers to the signal ratio; also: potency is read from the fitted curve at half-maximal effect)
Summary of the method: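 After 16 hours of compound treatment at 37 C, HepG2 cells with a stably integrated ARE-driven beta-lactamase reporter were loaded 2 hours at room temperature with LiveBLAzer B/G FRET substrate and fluorescence intensity measured.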

[9] = molecular target: Peroxisome proliferator-activated receptor gamma (Homo sapiens) (UniProt P37231); test: qHTS assay to identify small molecule agonists of the peroxisome proliferator-activated receptor gamma (PPARg) signaling pathway (AID 743094; active = well fitted activation curve with a large enough effect in the signal ratio in the repeat runs, not every such curve was filed as active; the % refers to the signal ratio)
Summary of the method: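 HEK293H PPARg-bla cells, 5 h settle at 37C/5% CO2; compound (DMSO) 17 h, 37C; B/G FRET substrate 1 h RT; fluorescence intensity read-out. qHTS format.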

[10] = qHTS assay for small molecule activators of the heat shock response signaling pathway (AID 743210; active = well fitted activation curve with a large enough effect in the signal ratio in the repeat runs, with a control signal flat, not every such curve was filed as active; the % refers to the signal ratio; also: series mostly up to about 63 µM)
Summary of the method: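 Compound exposure lasted 5 h at 37 C in HeLa cells carrying a heat-shock-element-driven beta-lactamase reporter. Read-out: fluorescence intensity after 2.5 h room-temperature loading with LiveBLAzer B/G FRET substrate.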

Measured: Potency

CCC(C)(c1ccc(O)cc1)c1ccc(O)cc1
active: [4] 30.9 µM and 38.9 µM
inactive: [1] | [2] | [3] | [5] | [6] | [7]

CC(C)(c1cc(Cl)c(O)c(Cl)c1)c1cc(Cl)c(O)c(Cl)c1
inactive: [1] | [2] | [3] | [7]
active: [5] 49 µM and 24.5 µM | [8] 15.4 µM and 19.3 µM

Cc1ccc(N)c(N)c1
active: [8] 8.66 µM and 10.9 µM
inactive: [3] | [5] | [6] | [7]

Nc1ccc(-c2ccc(N)c(N)c2)cc1N
54.3 µM (active) and inactive: [1]
inactive: [9] | [5] | [6] | [7]
active: [2] 484 nM and 3.06 µM

CCCCCCCCC(=O)NCc1ccc(O)c(OC)c1
inactive: [1] | [3] | [9] | [5] | [8] | [6] | [7] | [10]

N[C@@H](Cc1ccc(N(CCCl)CCCl)cc1)C(=O)O
inactive: [2] | [3] | [9] | [5] | [8] | [6] | [7]

N#CCCCl
inactive: [3] | [5] | [8] | [6] | [7] | [10]

COc1ccc(C(CN(C)C)C2(O)CCCCC2)cc1 (stereo unspecified)
inactive: [1] | [3] | [9] | [4] | [5] | [8] | [6] | [7] | [10]

CC(C)=CC1C(C(=O)OCc2coc(Cc3ccccc3)c2)C1(C)C (stereo unspecified)
active: [8] 54.5 µM and 30.6 µM
inactive: [1] | [2] | [3] | [5] | [6] | [7]

Cc1cc(C)cc(C)c1
inactive: [3] | [5] | [8] | [6] | [7] | [10]

c1ccc(NNc2ccccc2)cc1
inactive: [3] | [5] | [8] | [6] | [7] | [10]

Nc1ccc(-c2ccccc2)cc1
active: [2] 9.69 µM
inactive: [1] | [3] | [5] | [6] | [7] | [10]
inactive and 27.3 µM (active): [8]
